Assay results as given in PubChem BioAssay AID1224921 (Broad Institute, 2016).
The whole screen tested about 1,400 compounds, of which about 350 (25%) were called active. Not shown: some 2% with an inconclusive outcome. The rule behind the calls is not given here. Only a sample is shown. Entries with a potency or affinity are not part of this list.

assay: inhibitors of Clostridioides difficile proliferation – 4-point retest, confirmation (AID 1224921); conditions: Clostridioides difficile clinical isolate growth, OD600, 24 h, stronger effect = lower value; at 30 µM unless noted;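 note: plate controls were DMSO wells for no effect and levofloxacin 16 µg/mL wells for full effect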

Max activity, inactive:
C[C@@H]1CN([C@H](C)CO)C(=O)c2c(c3ccccc3n2C)-c2ccccc2CO[C@@H]1CN(C)Cc1ccncc1 24.2% [at 35 µM]
CCC(CO)Oc1cc(NCc2ccccc2)c2ncn(C(C)C)c2c1 (stereo not drawn) -5.47% [at 8 µM]
CCS(=O)(=O)Nc1ccc2c(c1)C(=O)N(C)C[C@H](OC)[C@H](C)CN(CC1CCCC1)[C@@H](C)CO2 11.3%
CC(C)=CCN(C(=O)C#Cc1ccccc1)[C@H](CO)c1ccccc1 14.2% [at 1.95 µM]
C[C@H](CO)N1C[C@H](C)[C@H](CN(C)Cc2ccc(C(F)(F)F)cc2)OCCCC[C@H](C)Oc2ccc(NS(C)(=O)=O)cc2C1=O 5.77% [at 1.95 µM]
CCCC#Cc1ccc2c(c1)O[C@@H](CN(C)Cc1ccncc1)[C@H](C)CN([C@@H](C)CO)S2(=O)=O -9.09% [at 1.95 µM]
CO[C@@H]1CN(C)C(=O)c2ccc(NC(=O)c3nc4ccccc4s3)cc2OC[C@H](C)N(Cc2cccnc2)C[C@H]1C 25.4%
CCCC(O)C#Cc1cnc2c(c1)C(=O)N([C@H](C)CO)C[C@H](C)[C@H](CN(C)Cc1ccncc1)O2 (stereo partly drawn) 12%
C[C@H](CO)N1C[C@H](C)[C@H](CN(C)C(=O)c2cccc(F)c2)Oc2ncc(C3=CCCCC3)cc2C1=O -6.68% [at 8 µM]
C[C@@H]1CN([C@H](C)CO)C(=O)c2c(c3ccccc3n2C)-c2ccccc2CO[C@@H]1CN(C)S(=O)(=O)CC(F)(F)F 28.3%
Cc1ccccc1S(=O)(=O)NCC[C@@H]1CC[C@@H](NC(=O)Nc2cccc(Cl)c2)[C@@H](CO)O1 23.9%
C[C@H]1CN([C@@H](C)CO)C(=O)Cc2cc(NS(C)(=O)=O)ccc2O[C@@H]1CN(C)Cc1ccccc1 11.3%
COCC(=O)Nc1ccc2c(c1)OC[C@@H](C)N(Cc1cncnc1)C[C@H](C)[C@@H](OC)CN(C)C2=O -8.05% [at 1.95 µM]
C[C@H](CO)N1C[C@H](C)[C@H](CN(C)S(=O)(=O)c2ccsc2)OCc2ccccc2-c2ccccc2C1=O -12.1% [at 0.5 µM]
C[C@H](O)C#Cc1ccc2c(c1)O[C@H](CN(C)CC1CCCCC1)[C@H](C)CN([C@H](C)CO)S2(=O)=O 20.7%
C[C@H]1CN([C@@H](C)CO)C(=O)c2cc(NC(=O)Cc3ccccc3)ccc2O[C@@H]1CN(C)C(=O)Nc1ccccc1 -13.4% [at 0.5 µM]
C[C@H](NC(=O)C[C@H]1C=C[C@@H](NC(=O)CN2CCOCC2)[C@H](CO)O1)c1ccccc1 -8.28% [at 8 µM]
C/C=C/c1cnc2c(c1)C(=O)N([C@H](C)CO)C[C@@H](C)[C@@H](CN(C)Cc1ccc(F)cc1)O2 -15% [at 0.5 µM]
COc1ccccc1S(=O)(=O)N[C@H]1C=C[C@@H](CC(=O)N2CCCCC2)O[C@@H]1CO -9.97% [at 8 µM]
CO[C@@H]1CN(C)C(=O)c2ccc(NC(=O)c3ccccc3F)cc2OC[C@H](C)N(CC2CC2)C[C@@H]1C -12.3% [at 8 µM]
CCCC#Cc1ccc2c(c1)O[C@H](CN(C)Cc1cccnc1)[C@@H](C)CN([C@@H](C)CO)S2(=O)=O 13.7% [at 8 µM]
CCCNC(=O)N1C[C@H](C)[C@H](OC)CN(C)C(=O)c2cc(NC(C)=O)ccc2OC[C@H]1C 4.83% [at 8 µM]
CC(=O)N(C)C[C@@H]1Oc2ncc(C#Cc3ccc(F)cc3)cc2C(=O)N([C@@H](C)CO)C[C@@H]1C 32.1%
C/C=C/c1ccc2c(c1)O[C@H](CN(C)C(=O)Cc1ccncc1)[C@@H](C)CN([C@H](C)CO)S2(=O)=O -10.9% [at 8 µM]
CCCN1C[C@@H](C)[C@@H](OC)CN(C)C(=O)c2cc(NC(=O)c3cccc(OC)c3)ccc2OC[C@@H]1C -16.1% [at 1.95 µM]
COc1ccccc1C#Cc1ccc2c(c1)O[C@H](CN(C)Cc1cccnc1)[C@H](C)CN([C@@H](C)CO)S2(=O)=O 25.3%
Cc1ccccc1-c1ccc2c(c1)O[C@@H](CN(C)Cc1ccncc1)[C@@H](C)CN([C@H](C)CO)S2(=O)=O 49.5%
CO[C@H]1CN(C)C(=O)c2ccc(NC(=O)C3CC3)cc2OC[C@H](C)N(Cc2cncnc2)C[C@H]1C -10.1% [at 1.95 µM]
CO[C@@H]1CN(C)C(=O)c2ccc(NC(=O)Nc3ccccc3)cc2OC[C@H](C)NC[C@@H]1C -13.5% [at 8 µM]
CO[C@@H]1CN(C)C(=O)c2ccc(NC(=O)Nc3ccccc3)cc2OC[C@H](C)NC[C@H]1C -11.5% [at 0.5 µM]
CO[C@@H]1CN(C)C(=O)c2ccc(NC(=O)c3nc4ccccc4s3)cc2OC[C@@H](C)N(Cc2ccncc2)C[C@@H]1C 23.4%
CO[C@H]1CN(C)C(=O)c2ccc(NC(=O)Nc3ccccc3)cc2OC[C@H](C)NC[C@H]1C -20.9% [at 8 µM]
CO[C@@H]1CN(C)C(=O)c2ccc(NC(=O)c3nc4ccccc4s3)cc2OC[C@H](C)N(Cc2ccncc2)C[C@@H]1C 26.2%
CO[C@H]1CN(C)C(=O)c2ccc(NC(=O)Nc3ccccc3)cc2OC[C@@H](C)NC[C@H]1C -11.9%
COc1ccccc1S(=O)(=O)N[C@H]1C=C[C@H](CC(=O)N2CCCCC2)O[C@@H]1CO -11.2% [at 1.95 µM]
C[C@H](NC(=O)C[C@@H]1C[C@@H]2c3cc(NC(=O)NC4CCCCC4)ccc3O[C@@H]2[C@@H](CO)O1)c1ccccc1 6.02% [at 8 µM]
CO[C@H]1CN(C)C(=O)c2cc(NC(=O)c3cc(C)on3)ccc2OC[C@H](C)N(C(C)=O)C[C@H]1C -7.95% [at 1.95 µM]
O=C(C[C@@H]1C[C@@H]2c3cc(NC(=O)Nc4ccc(C(F)(F)F)cc4)ccc3O[C@@H]2[C@@H](CO)O1)NCC1CC1 20.8% [at 35 µM]
CC(C)[C@@H](C)NC(=O)N(C)C[C@@H]1OCc2ccccc2-c2ccccc2C(=O)N([C@H](C)CO)C[C@H]1C 47.6% [at 35 µM]
CO[C@H]1CN(C)C(=O)c2cc(NC(=O)C3CCC3)ccc2OC[C@H](C)N(Cc2ccc(F)cc2)C[C@H]1C 14.5%
COc1ccc(-c2ccc([C@H]3[C@H](C#N)N(C(=O)NC4CCCCC4)[C@H]3CO)cc2)cc1 32.4%
C[C@@H]1CCCCO[C@H](CN(C)Cc2ccc3c(c2)OCO3)[C@@H](C)CN([C@H](C)CO)C(=O)c2cc(NC(=O)Nc3ccc(C(F)(F)F)cc3)ccc2O1 15.4% [at 1.95 µM]
C[C@@H]1CN([C@H](C)CO)C(=O)c2cc(NC(=O)Nc3ccc(C(F)(F)F)cc3)ccc2O[C@@H](C)CCCCO[C@@H]1CN(C)Cc1ccc2c(c1)OCO2 29.4% [at 1.95 µM]
C[C@H](CO)N1C[C@H](C)[C@H](CN(C)Cc2ccc3c(c2)OCO3)OCCCC[C@H](C)Oc2ccc(NC(=O)Nc3ccc(C(F)(F)F)cc3)cc2C1=O 31.6% [at 0.5 µM]
C[C@H](CO)N1C[C@H](C)[C@H](CN(C)Cc2ccc3c(c2)OCO3)OCCCC[C@H](C)Oc2ccc(NC(=O)Nc3ccc(F)cc3)cc2C1=O -7.04% [at 0.5 µM]
C[C@@H]1CN([C@H](C)CO)C(=O)c2cc(NC(=O)Nc3ccc(F)cc3)ccc2O[C@@H](C)CCCCO[C@H]1CN(C)Cc1ccc2c(c1)OCO2 -9.48%
C[C@@H]1CCCCO[C@H](CN(C)Cc2ccc3c(c2)OCO3)[C@H](C)CN([C@@H](C)CO)C(=O)c2cc(NC(=O)Nc3ccc(F)cc3)ccc2O1 23.7%
CC(C)CC#Cc1ccc2c(c1)O[C@@H](CN(C)CC1CCOCC1)[C@H](C)CN([C@@H](C)CO)S2(=O)=O 17.9%
CO[C@@H]1CN(C)C(=O)c2ccc(NC(=O)c3nc4ccccc4s3)cc2OC[C@@H](C)N(Cc2cccnc2)C[C@H]1C 33.1%
CC(C)CC#Cc1ccc2c(c1)O[C@H](CN(C)Cc1ccccc1F)[C@H](C)CN([C@H](C)CO)S2(=O)=O 28.2%
COc1ccccc1S(=O)(=O)N(C)C[C@H]1OCc2ccccc2-c2c(n(C)c3ccccc23)C(=O)N([C@@H](C)CO)C[C@H]1C 11.5%
C[C@@H]1CN([C@H](C)CO)S(=O)(=O)c2ccc(-c3ccccc3)cc2O[C@H]1CN(C)Cc1cccnc1 46%
CN1CCN(C(=O)C[C@@H]2C[C@@H]3c4cc(NC(=O)Nc5ccc(C(F)(F)F)cc5)ccc4O[C@@H]3[C@H](CO)O2)CC1 30.1%
Cc1ccccc1-c1ccc2c(c1)O[C@@H](CN(C)Cc1ccncc1)[C@H](C)CN([C@@H](C)CO)S2(=O)=O 33.1%
O=C(Nc1ccc2c(c1)OCO2)N[C@H]1CC[C@H](CCNC(=O)C2CC2)O[C@@H]1CO -10.4% [at 1.95 µM]
CCNC(=O)C[C@@H]1CC[C@H](NC(=O)C2CC2)[C@@H](CO)O1 -9.17%
O=C(NCC[C@@H]1CC[C@H](NC(=O)C2CCCCC2)[C@@H](CO)O1)Nc1ccc(Cl)cc1 16.1% [at 8 µM]
O=C(NCC[C@H]1CC[C@@H](NC(=O)C2CCCCC2)[C@@H](CO)O1)Nc1ccc(Cl)cc1 15.3% [at 8 µM]
